The list is not random: actives were taken first. Their share in the collection is about 10%.
ALDH1A1 inh – inhibitors of human aldehyde dehydrogenase 1A1; P00352; Purified ALDH1A1, NADH fluorescence, propionaldehyde substrate; Potency, µM (highest dose often 75.3 µM), for inactives: at the top dose activity, negative = inhibition, usual class: inhibitors; 220,000 compounds, 7.3% hits;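 also: potency is read from the fitted curve at half-maximal effect; plate controls were no enzyme wells and a reference inhibitor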
PNC inhibitor – inhibitors of perinucleolar compartment assembly; PC3M PTB-GFP, PNC prevalence imaging, 16 h; hits give low values; activity change (PNC), negative = inhibition, % at 10 µM; 140,000 compounds, 3.1% hits; AID 2417;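 active = readout at or below -70, meaning at least 70% loss of cells showing the perinucleolar compartment, a nuclear body marking cancer cells; inconclusive = readout between -30 and a set limit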;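 also: plate controls were DMSO wells for no effect and camptothecin positive control wells for full effect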
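Read-out is percentage of cells bearing a perinucleolar compartment, from automated 20x imaging of fixed, Hoechst-stained PC3M PTB-GFP cells. Cells were seeded 4 h, then exposed 16 h to compound (23 nl of library stock) in duplicate plates.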
HPGD inh – HPGD (human) dehydrogenase inhibition; P15428; purified HPGD, NADH fluorescence kinetic, PGE2 substrate; Potency, µM, for the others: at the top dose activity change, negative = inhibition, actives largely listed as inhibitors; 150,000 compounds, 4.3% hits; AID 894; also: potency is read from the fitted curve at half-maximal effect
Target sequence (P15428 whole entry, looked up): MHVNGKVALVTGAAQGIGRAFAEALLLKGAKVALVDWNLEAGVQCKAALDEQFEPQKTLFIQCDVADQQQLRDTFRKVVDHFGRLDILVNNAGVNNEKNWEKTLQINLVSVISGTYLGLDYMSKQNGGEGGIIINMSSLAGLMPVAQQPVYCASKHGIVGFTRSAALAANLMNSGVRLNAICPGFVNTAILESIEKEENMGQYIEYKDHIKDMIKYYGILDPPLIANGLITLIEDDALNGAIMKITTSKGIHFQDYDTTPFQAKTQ
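20 nM HPGD preincubated 15 min at room temperature with compound in 50 mM Tris-HCl pH 8, 0.01% Tween 20. Started with 1 mM NAD+ and 30 uM prostaglandin E2; NADH fluorescence (360/450 nm) read 5 times over 30-s intervals, last minus first.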
Luc counter – Kinase-Glo luciferase inhibition (counter-screen) | Kinase-Glo luciferase, ATP luminescence, 8 min | Potency, µM (highest dose often 38.3 µM), for the others: at the highest dose activity change, negative = inhibition, hits mostly inhibitors | AID 1379 | 200,000 compounds, 0.28% hits | Q27757; active = well fitted inhibition curve with a large enough effect; inconclusive = small, poorly fitted or top-dose-only effect; also: potency is read from the fitted curve at half-maximal effect; nearly all actives have a fitted effect of over 60% in size
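Luminescence was the read-out, taken after 8-minute incubation at ambient temperature. Luciferase turned over luciferin with 10 uM ATP in imidazole pH 7.2 buffer containing KCl, MgCl2, Tween 20 and BSA.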
LMNA splice mod – LMNA splicing modulation | 200,000 compounds, 0.01% hits | HeLa LMNA splicing GFP/RFP minigene ratio, 48 h | Potency, µM (series often up to 46.1 µM), without a hit: top-dose ratio change, negative = inhibition, actives largely listed as inhibitors; active = well fitted inhibition curve with a large enough effect in the signal ratio, with a control signal flat, not every such curve was filed as active; inconclusive = small, poorly fitted or top-dose-only effect, or effect the other way, or a change in a side signal; the % refers to the signal ratio; also: potency is read from the fitted curve at half-maximal effect
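S3 HeLa stable clones carrying a lamin A-EGFP splicing minigene plus DsRed2 were seeded at 600 cells/well in Opti-MEM with 2% FBS, pin-dosed and incubated 48 h at 37°C. Acumen cytometry (488 nm) gave the GFP/RFP total-intensity ratio.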
Starred values were filed as active, the others as inactive; [ ] = another dose, or the depositor's remark. Unless noted, calls follow the shape of the dose curve; as a rule, active = well fitted inhibition curve with a large enough effect (not every such curve was filed as active); inconclusive = small, poorly fitted or top-dose-only effect, or another doubt; inactive = no such curve, though single readings can be large or run the other way. Unless noted, % is scaled to controls: 0 for no effect and ±100 for the full control effect.

For CC(C)c1ccc(C(=O)NC2=NCCS2)cc1 the results were ALDH1A1 inh 3%, PNC inhibitor 36, HPGD inh -13%, Luc counter -3% and LMNA splice mod 7%.
Screening COc1ccc2c(c1)O[C@H](c1ccc3c(c1)OCO3)[C@@H](OC(=O)Nc1ccc(OC(F)F)cc1)C2=O returned ALDH1A1 inh 6%, HPGD inh -6% and Luc counter 0%.
For COc1ccc(S(=O)(=O)NCC2CCC(C(=O)NCc3ccco3)CC2)cc1 (stereo not drawn) the results were ALDH1A1 inh 13%, PNC inhibitor inconclusive and LMNA splice mod inconclusive.
COc1cccc(CNC(=O)CN2C(=O)CSc3c2c(C)nn3-c2ccccc2)c1OC was read as LMNA splice mod 10%[46 µM].
For CCC(=O)Nc1nnc(C)s1 the results were ALDH1A1 inh -7%, PNC inhibitor -106*, HPGD inh 1%, Luc counter 3% and LMNA splice mod -2%.
`CC(C)(C)NC(=O)Cn1c(SCC(=O)NC2CCCCC2)nc2ccccc21` gave ALDH1A1 inh 0%, PNC inhibitor -100*, HPGD inh -2%, Luc counter -7% and LMNA splice mod 28%.
`CCOc1ccc(NC(=NCc2ccc3c(c2)OCO3)SC2CC(=O)N(c3ccccc3)C2=O)cc1` (stereo not drawn) gave ALDH1A1 inh 12%, PNC inhibitor -100*, HPGD inh -7%, Luc counter 3% and LMNA splice mod -14%.
`COC/C=C/C1=CC2=CC(=O)C(C)(OC(=O)c3ccc(Cl)nc3)C(=O)C2=CO1` (stereo not drawn) gave ALDH1A1 inh 3%, HPGD inh -16% and Luc counter 0%.
Screening COc1ccc(C[C@H](O)CN2CCOCC2)cc1 returned ALDH1A1 inh -3%[13.5 µM], HPGD inh 0% and Luc counter -12%[7.66 µM].
For Cc1cc(C)c(O)c(Cc2cccc(Cc3cc(C)cc(C)c3O)c2O)c1 the results were ALDH1A1 inh 1%[13.5 µM], HPGD inh -6% and Luc counter -4%[7.66 µM].
Screening Cc1noc(C)c1-c1ccc2ncnc(NC3CC3)c2c1 returned ALDH1A1 inh -9%, HPGD inh 14µM*, Luc counter -3% and LMNA splice mod inconclusive.
For Cc1ccccc1CNC(=O)c1cnc2sc(N3CCOCC3)nn2c1=O the results were LMNA splice mod -6%[46 µM].
Screening O=C(COc1ccc(S(=O)(=O)N2CCCC2)cc1Cl)NCc1ccc2c(c1)OCO2 returned ALDH1A1 inh 5µM*, PNC inhibitor -107*, HPGD inh -16%, Luc counter 3% and LMNA splice mod -13%.
For O=C(CNC(=O)c1ccccc1Cl)OCc1cc(=O)n2nc(C3CC3)sc2n1 the results were LMNA splice mod 9%[46 µM].
`CCC(Sc1nnc(C)s1)C(=O)Nc1nccs1` (stereo not drawn) gave ALDH1A1 inh inconclusive, PNC inhibitor 12, HPGD inh -18%, Luc counter 13% and LMNA splice mod 14%.
Screening CCOc1ccc(-c2nnc(SCc3nnc(-c4ccccc4)o3)n2-c2ccccc2F)cc1 returned ALDH1A1 inh 4%, PNC inhibitor -25, HPGD inh 13µM*, Luc counter -3% and LMNA splice mod 6%.
CNC(=S)N1N=C(c2ccc(Br)cc2)CC1c1ccc(OC)cc1 (stereo not drawn) was read as ALDH1A1 inh 7.1µM*, PNC inhibitor -121*, HPGD inh 35µM*, Luc counter -5% and LMNA splice mod inconclusive.
`COc1ccccc1NC(=O)c1c(C)oc2c1CCCC2` gave ALDH1A1 inh inconclusive, PNC inhibitor -114*, HPGD inh -22%, Luc counter 3% and LMNA splice mod -13%.
Screening O=C(CCc1ccccc1)Nc1ccc(S(=O)(=O)N2CCCC2)cc1 returned ALDH1A1 inh 13µM* and Luc counter 2%.
N#CCCn1c(=O)c(-c2cc(F)cc(F)c2)nc2cnc(Oc3cccc(Cl)c3)nc21 was read as ALDH1A1 inh inconclusive, HPGD inh inconclusive and Luc counter -2%.
Screening COc1ccc(OCCC(=O)Nc2nccs2)cc1 returned ALDH1A1 inh 6% and Luc counter -2%.
Screening O=C(CN1C(=O)CC(c2ccco2)Sc2ccccc21)Nc1ccc2c(c1)OCCO2 (stereo not drawn) returned ALDH1A1 inh 14µM*, PNC inhibitor 18, HPGD inh -18%, Luc counter -5% and LMNA splice mod -3%.
CCCCCCCSc1nnc(-c2ccccc2N)c(=O)[nH]1 was read as ALDH1A1 inh -10% and Luc counter 10%.
For CC(=O)NN1C(=O)/C(=C\c2ccc(Br)o2)SC1=S the results were ALDH1A1 inh inconclusive, PNC inhibitor 26, HPGD inh inconclusive, Luc counter -1% and LMNA splice mod inconclusive.
O=C(c1cccc(F)c1)N1CCC2(CC1)CCN(c1ccncc1)CC2 was read as ALDH1A1 inh 20%, HPGD inh -13% and Luc counter 1%.
For Cc1cc(C)c(S(=O)(=O)N(C)CC(N)=O)c(C)c1 the results were ALDH1A1 inh 11%, PNC inhibitor -85*, HPGD inh -15%, Luc counter 1% and LMNA splice mod 3%.
`Cc1ccc(NC(=O)Cn2cnc3c(oc4ccccc43)c2=O)cc1Cl` gave LMNA splice mod 2%[46 µM].
For O=C(Nc1ccc(S(=O)(=O)N2CCOCC2)cc1)c1ccc2c(c1)S(=O)(=O)c1ccccc1C2=O the results were ALDH1A1 inh 13%, Luc counter 0% and LMNA splice mod 3%[46 µM].
For COCCN(CCOC)S(=O)(=O)c1ccc(C(=O)Nc2sc3c(c2C(N)=O)CCCCC3)cc1 the results were ALDH1A1 inh inconclusive, PNC inhibitor -119*, HPGD inh inconclusive, Luc counter -3% and LMNA splice mod -2%.
For Cc1ccc(NC(=O)N2CCC(n3c(C)nc4cccnc43)CC2)c(Cl)c1 the results were LMNA splice mod 5%[46 µM].
For CCCC(C)C(=O)OCC(=O)Nc1ccc(Br)cc1 (stereo not drawn) the results were ALDH1A1 inh 11µM* and Luc counter 2%.
CN(C)CCCN1C(=O)c2cccc3c(Br)ccc(c23)C1=O was read as ALDH1A1 inh 22µM*, Luc counter 0% and LMNA splice mod inconclusive.
COc1ccccc1S(=O)(=O)Nc1cc(S(=O)(=O)N2CCCCC2)ccc1N1CCOCC1 was read as ALDH1A1 inh 13µM*, Luc counter 2% and LMNA splice mod -16%[46 µM].
Screening O=C1Nc2ccccc2/C1=N\N=C\C1=C(N2CCOCC2)C(=C\c2ccccc2)/CC1 returned ALDH1A1 inh 10µM*, PNC inhibitor -26, HPGD inh -7%, Luc counter inconclusive and LMNA splice mod 20%.
`Cc1ccc2c(CC(=O)OCc3nc(N)nc(Nc4ccccc4C)n3)coc2c1` gave ALDH1A1 inh -4%, PNC inhibitor inconclusive, HPGD inh -17%, Luc counter -6% and LMNA splice mod inconclusive.
Screening COc1ccc(-c2nc3sc(CCNC(=O)c4ccco4)c(C)n3n2)cc1 returned LMNA splice mod 0%[46 µM].
